In PubChem BioAssay AID720584 (National Center for Advancing Translational Sciences (NCATS), 2013):
Some of the results follow. Results filed as inconclusive are left out. The source made the active and inactive calls. Calls follow the shape of the dose curve; as a rule, active = well fitted inhibition curve with a large enough effect; inconclusive = small, poorly fitted or top-dose-only effect; inactive = flat fitted curve, though single readings scatter.

Test system: Trypanosoma brucei pyruvate kinase (TbPYK)
Experiment: qHTS of Trypanosoma Brucei Inhibitors: Orthogonal Assay for Cherry-picked Compounds; also: nearly all actives have a fitted effect of over 75% in size
Details: recombinant TbPYK, ADP-Glo luminescence, 60 min
From the text: Members of the Trypanosomatidae family of parasitic protozoans cause a spectrum of diseases throughout the tropical and subtropical world. Sleeping sickness, caused by two subspecies of Trypanosoma brucei, is endemic to areas of sub-Saharan Africa, while Chagas' disease, a manifestation of Trypanosoma cruzi infection, is prevalent throughout Central and South America. In addition, many species of Leishmania are responsible for a range of cutaneous and visceral diseases, causing ulcers, destructive lesions and kalaazar, a lethal infection of the viscera. These diseases cause severe public health and economic burdens on populations that are often already caught in a tragic cycle of poverty, poor nutrition and disease. Collectively, parasites of the trypanosomatid family infect 30 million people worldwide (~500 million live in endemic areas), and account for ~130K deaths annually. Existing treatments have developed little in the past 50 years, and suffer from toxicity, poor efficacy and resistance; the goal of this project is to develop lead drugs that will be suitable for entry into pre-clinical trials. […] Glycolysis in axenically cultured T. cruzi, representing the intracellular pathogenic stage, is also essential for these parasites. {Engel, 1987} This project aims to discover and optimize selective inhibitors of the glycolytic enzyme pyruvate kinase (PYK) from Trypanosoma brucei, the parasite that causes sleeping sickness. […] While the primary qHTS provides a luminescence-based detection of TbPyK by measuring ATP production, the orthogonal assay will measure the amount of ADP substrate remaining. […]
Briefly, 2 uL of substrate/TbPYK buffer (all columns but column 4) are dispensed into Greiner white solid-bottom 1536-well assay plates. […] ADP-Glo reagent II is then added (5 uL), followed by a 10 minute room temperature incubation, before being transferred to a ViewLux high-throughput CCD imager (PerkinElmer), wherein single end-point measurements of luminescence are acquired using a clear filter. […]
Potency is read from the fitted curve at half-maximal effect.

SMILES	Potency
Cc1ccc2c(c1)=C/C(=C\c1c(O)[nH]c(=O)[nH]c1=O)C(=O)N=2	25.1 µM (active)
O=C1NC(=O)N(c2ccccc2)C(=O)/C1=C/c1ccc([N+](=O)[O-])s1	14.1 µM (active)
COc1ccc(N2C(=O)/C(=C/c3ccco3)C(=O)NC2=S)cc1	6.31 µM (active)
